HT1080 IDH1KD tx: HT-1080 IDH1 knockdown cell toxicity (counter line); HT-1080 IDH1 knockdown viability, ATP luminescence, 48 h; Potency, µM (titrated, usually from 46.1 µM), actives largely listed as cytotoxic; hit rate 2% among 360,000; AID 686971
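Luminescent ATP read-out (CellTiter-Glo, 10 min at room temperature) after 48 h compound exposure at 37 °C gave viability of IDH1-knockdown HT-1080 cells. Activity was normalised to DMSO and cell-free wells, then fitted as concentration-response curves.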
TDP1 cell noCPT: qHTS for Inhibitors of human tyrosyl-DNA phosphodiesterase 1 (TDP1): qHTS in cells in absence of CPT. Potency, µM (highest dose often 46.2 µM), most hits filed as inhibitors. hit rate 15% among 420,000. DT40 Tdp1-/- hTDP1 cells, no CPT, ATP luminescence, 48 h; further: nearly all actives have a fitted effect of over 55% in size
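Growth kinetics read by CellTiter-Glo luminescence after ≥48 hr at 37 °C. Cells: DT40 Tdp1-/- stably carrying human TDP1, 400 per well, compound exposure in the absence of CPT (DMSO vehicle).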
TDP1 cell CPT: DT40-hTDP1 cell growth loss with CPT; chicken DT40 Tdp1-/-;hTDP1 cells + 20 nM CPT, ATP luminescence, 48 h; Potency, µM (doses to about 46.2 µM), hits mostly inhibitors; hit rate 12% among 420,000; further: nearly all actives have a fitted effect of over 55% in size
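Chicken DT40 Tdp1-/- cells stably complemented with human TDP1 were seeded at 400 cells/well in medium containing 20 nM camptothecin, exposed to pin-transferred compounds, and grown at 37 °C for at least 48 hr. Viability was read as ATP luminescence.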
IL-1B inflam inh: inhibitors of inflammasome signaling (IL-1 beta secretion); THP-1 LPS/ATP IL-1B secretion, AlphaLISA, 16 h; stronger effect = lower value; AID 743279; hit rate 4.7% among 360,000; activity change, % at 57.5 µM; in the data active means activity change below about -50%; inconclusive means mostly about -30% to -49%
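THP-1 cells pretreated 1 hr with compounds (up to 57.5 uM final), then stimulated with LPS (250 ng/mL final) plus ATP (1.25 mM final); secreted IL-1B measured by AlphaLISA after 16 hr, decreased signal indicating inhibition.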
HT1080NT lethal: kills 2HG-producing HT-1080-NT fibrosarcoma cells. hit rate 1.6% among 360,000. Potency, µM (doses to about 46.1 µM), actives largely listed as cytotoxic. HT-1080-NT fibrosarcoma viability, CellTiter-Glo ATP luminescence, 48 h;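 further: NT is the 2HG producing partner of a matched IDH1 knockdown line; nearly all actives have a fitted effect of over 55% in size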
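HT-1080-NT; 750 cells/well; 5% FBS RPMI; 48 h compound, 37 degrees C; CellTiter-Glo luminescence; curve fitting and curve-class assignment.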
Hits are given with their value; ! = a repeat was not active. Most compounds without a hit are left out; they make up all but 19% or so of the library. Unless noted, the call rests on the fitted dose curve; in most records, active means well fitted curve in the direction sought with a large enough effect; inconclusive means small, poorly fitted or top-dose-only effect, or another doubt; inactive means no such curve, though single readings can be large; an effect the other way counts as inactive or inconclusive.

Results for Cc1ccc2c(c1)C(O)(c1c(C)[nH]c3ccccc13)C(=O)N2 (stereo unspecified) ?
HT1080 IDH1KD tx: inconclusive; TDP1 cell noCPT: inactive; TDP1 cell CPT: inactive; IL-1B inflam inh: inactive; HT1080NT lethal: inconclusive

Results for CC(C)CNC(=S)N1CCN(c2nc3ccccc3s2)CC1 ?
HT1080 IDH1KD tx: inactive; TDP1 cell noCPT: inconclusive; TDP1 cell CPT: inconclusive; IL-1B inflam inh: inactive; HT1080NT lethal: inconclusive

Results for CCn1ncc(Cl)c1C(=O)NC(=S)Nc1ccccc1Br ?
HT1080 IDH1KD tx: inactive; TDP1 cell noCPT: inactive; TDP1 cell CPT: inactive; IL-1B inflam inh: -85; HT1080NT lethal: inactive

Results for CCC(Cc1c(I)cc(I)c(N)c1I)C(=O)O (stereo unspecified) ?
HT1080 IDH1KD tx: inactive; TDP1 cell noCPT: 9µM!; TDP1 cell CPT: inactive; IL-1B inflam inh: inactive; HT1080NT lethal: inactive

What do the screens show for `O=C1CC(c2ccc(OCCCCCOc3ccc(C4CC(=O)NC4=O)cc3)cc2)C(=O)N1` (stereo unspecified)?
HT1080 IDH1KD tx: inactive; TDP1 cell noCPT: inconclusive; TDP1 cell CPT: inactive; IL-1B inflam inh: -131; HT1080NT lethal: inactive

What do the screens show for `Cc1sc(NC(=S)NC(=O)CCc2ccccc2)c(C(N)=O)c1C`?
HT1080 IDH1KD tx: inconclusive; TDP1 cell noCPT: 0.18µM; TDP1 cell CPT: 0.21µM; IL-1B inflam inh: inactive; HT1080NT lethal: 0.16µM

What do the screens show for `COc1ccc(OC)c(-c2cc(C(=O)N/N=C/c3cc(OC)c(OC)cc3OC)c3ccccc3n2)c1`?
HT1080 IDH1KD tx: inactive; TDP1 cell noCPT: 9.2µM; TDP1 cell CPT: 16.4µM; IL-1B inflam inh: inconclusive; HT1080NT lethal: inactive

What do the screens show for `Cc1ccc(CNC(=O)CCC(=O)Nc2nnc(C(C)C)s2)cc1`?
HT1080 IDH1KD tx: inactive; TDP1 cell noCPT: inactive; TDP1 cell CPT: inactive; IL-1B inflam inh: inactive; HT1080NT lethal: inactive

Results for CC(C)(O)C#Cc1ccc(CN2CCN(CCc3ccccc3)C(CCO)C2)s1 (stereo unspecified) ?
HT1080 IDH1KD tx: inactive; TDP1 cell noCPT: inconclusive; TDP1 cell CPT: inconclusive; IL-1B inflam inh: inactive; HT1080NT lethal: inactive

What do the screens show for `Cc1cc(C(O)c2ncc(-c3ccccc3Cl)[nH]2)ccc1F` (stereo unspecified)?
HT1080 IDH1KD tx: inactive; TDP1 cell noCPT: inconclusive; TDP1 cell CPT: inconclusive; IL-1B inflam inh: inactive; HT1080NT lethal: inactive

Results for Cc1ccccc1CSc1nc(-c2cccc(F)c2)nc2c1Cc1c(CO)cnc(C)c1O2 ?
TDP1 cell noCPT: inactive; TDP1 cell CPT: inactive

How did O=C(CSc1ccncc1)NCC1Cc2cccc(-c3cncnc3)c2O1 (stereo unspecified) do in these assays?
TDP1 cell noCPT: inactive; TDP1 cell CPT: inconclusive

What do the screens show for `O=C(c1cccs1)N1CCCc2cc(NS(=O)(=O)c3ccc(F)cc3)ccc21`?
TDP1 cell noCPT: inactive; TDP1 cell CPT: 21µM

How did CC(C)(C)c1ccc(-n2ncc3c2CCCC3NC(=O)CCN2CCCC2=O)cc1 (stereo unspecified) do in these assays?
HT1080 IDH1KD tx: 18µM; TDP1 cell noCPT: 2.1µM; TDP1 cell CPT: 6.5µM; IL-1B inflam inh: inactive; HT1080NT lethal: inconclusive

What do the screens show for `CCN1C(=O)[C@H]2[C@@H](c3ccc(-c4ccc(F)cc4)cc3)N[C@@](CC(C)C)(C(=O)OC)[C@H]2C1=O`?
HT1080 IDH1KD tx: inactive; TDP1 cell noCPT: 18µM; TDP1 cell CPT: 13µM; IL-1B inflam inh: -66; HT1080NT lethal: inactive

How did O=C(NCCC1=CCCCC1)Nc1ccc2nsnc2c1 do in these assays?
HT1080 IDH1KD tx: inconclusive; TDP1 cell noCPT: 10µM; TDP1 cell CPT: inconclusive; IL-1B inflam inh: -94; HT1080NT lethal: inactive

How did CCCC(=O)Nc1ccc(-c2cn3cccnc3n2)cc1 do in these assays?
HT1080 IDH1KD tx: inactive; TDP1 cell noCPT: inconclusive; TDP1 cell CPT: inactive; IL-1B inflam inh: inactive; HT1080NT lethal: inactive

How did O=C(COc1ccc([N+](=O)[O-])cc1)Nc1ccccc1C(=O)NC1CC1 do in these assays?
HT1080 IDH1KD tx: inactive; TDP1 cell noCPT: inactive; TDP1 cell CPT: inactive; IL-1B inflam inh: inactive; HT1080NT lethal: inactive

Results for COc1c(Cl)cc(C(=O)NN)cc1Cl ?
HT1080 IDH1KD tx: 2.6µM; TDP1 cell noCPT: inconclusive; TDP1 cell CPT: inactive; IL-1B inflam inh: inactive; HT1080NT lethal: 2.1µM

Screening results as filed in PubChem BioAssay.
